Experimental data as given in PubChem BioAssay (EPA / NIEHS).
Where “and” joins values, the source holds several entries; their conditions need not be identical. Identical values can stand only once. Where a structure was tested more than once in an assay, its records may differ in their call. Calls of active or inactive are those of the source. Rule for the calls: active = hit-call score of the fitted dose curve at least 0.9, where 1 is the maximum; inactive = score below 0.9.

What was measured:
[1] = ATG_PBREM_CIS: Attagene CIS-FACTORIAL HepG2 Assay for human Phenobarbital-responsive Enhancer Module (PBREM) (AID 2282955); conditions: HepG2 PBREM cis-reporter, Attagene multiplexed transcription; actives raise or lower the signal
In short: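 After a 24 h incubation with test chemical, transfected HepG2 cells yield total RNA; reporter-specific RT-PCR products are fluorescently labelled, HpaI-digested and resolved by capillary electrophoresis against ROX size standards.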

[2] = molecular target: Paired box protein Pax-6 (Homo sapiens) (UniProt P26367); assay: ATG_Pax6_CIS: Attagene CIS-FACTORIAL HepG2 Assay for human Paired Box 6 (PAX6) (AID 2282956); conditions: HepG2 CIS-FACTORIAL PAX6 reporter transcription, RNA readout; actives raise or lower the signal
Sequence of Paired box protein Pax-6 (Homo sapiens) (P26367 whole entry, looked up): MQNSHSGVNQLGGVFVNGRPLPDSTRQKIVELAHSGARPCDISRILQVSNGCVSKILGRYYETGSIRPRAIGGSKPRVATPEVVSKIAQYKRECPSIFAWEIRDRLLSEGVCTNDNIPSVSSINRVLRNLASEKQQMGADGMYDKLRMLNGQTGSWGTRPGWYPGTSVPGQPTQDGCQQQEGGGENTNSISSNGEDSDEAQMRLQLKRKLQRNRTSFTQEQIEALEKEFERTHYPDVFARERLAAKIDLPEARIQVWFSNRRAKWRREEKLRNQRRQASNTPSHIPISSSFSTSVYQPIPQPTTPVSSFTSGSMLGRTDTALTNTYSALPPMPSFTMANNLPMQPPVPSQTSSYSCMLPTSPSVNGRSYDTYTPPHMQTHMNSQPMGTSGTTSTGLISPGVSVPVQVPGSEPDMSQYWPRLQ
In short: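 HepG2 cells transiently transfected with multiplexed cis-promoter reporter units (endogenous TF activity) were dosed for 24 h. Reporter mRNA was quantified by RT-PCR, 6-FAM labeling, HpaI digestion and capillary electrophoresis; bidirectional fitting versus DMSO baseline.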

[3] = ATG_PXRE_CIS: Attagene CIS-FACTORIAL HepG2 Assay for human Pregnane X Receptor Element (PXRE) (AID 2282957); conditions: HepG2 Attagene CIS-FACTORIAL PXRE reporter, mRNA; actives raise or lower the signal
In short: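 Cis-element reporter mRNA in human hepatoma HepG2 cells is measured 24 h post-dosing by RT-PCR, primer-extension labeling and capillary electrophoresis; gain or loss of signal is fitted relative to DMSO.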

[4] = ATG_RORE_CIS: Attagene CIS-FACTORIAL HepG2 Assay for human RAR-related Orphan Receptor Element (RORE) (AID 2282959); conditions: HepG2 Attagene cis-factorial RORE reporter, mRNA; actives raise or lower the signal
In short: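 Fluorescence intensity of reporter-specific cDNA fragments, separated by capillary electrophoresis, gives the signal. Source: HepG2 liver cells transiently transfected with cis-element reporters and exposed 24 h; DMSO-normalized bidirectional fit.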

[5] = ATG_Sox_CIS: Attagene CIS-FACTORIAL HepG2 Assay for human SRY-box transcription factor (SOX) (AID 2282960); conditions: HepG2 Attagene cis-factorial SOX reporter, mRNA; actives raise or lower the signal
In short: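 After 24 h of chemical treatment, transfected HepG2 reporter cells are lysed for total RNA. Transcript levels come from RT-PCR with labelled primer extension and capillary electrophoresis, analysed bidirectionally versus DMSO.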

[6] = ATG_SREBP_CIS: Attagene CIS-FACTORIAL HepG2 Assay for human Sterol Regulatory Element Binding (SREBP) (AID 2282962); conditions: HepG2 Attagene cis-factorial SREBP reporter, mRNA; actives raise or lower the signal
In short: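 HepG2 cells transiently transfected with multiplexed cis-element reporter units report endogenous transcription factor activity. After 24 h of chemical exposure, reporter mRNA was quantified by RT-PCR, 6-FAM labelling, HpaI digestion and capillary electrophoresis; bidirectional fits used DMSO as baseline.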

[7] = molecular target: Signal transducer and activator of transcription 3 (Homo sapiens) (UniProt P40763); assay: ATG_STAT3_CIS: Attagene CIS-FACTORIAL HepG2 Assay for human Signal Transducer and Activator of Transcription 3 (STAT3) (AID 2282963); conditions: HepG2, Attagene cis-factorial STAT3 reporter transcription; actives raise or lower the signal
Sequence of Signal transducer and activator of transcription 3 (Homo sapiens) (P40763 whole entry, looked up): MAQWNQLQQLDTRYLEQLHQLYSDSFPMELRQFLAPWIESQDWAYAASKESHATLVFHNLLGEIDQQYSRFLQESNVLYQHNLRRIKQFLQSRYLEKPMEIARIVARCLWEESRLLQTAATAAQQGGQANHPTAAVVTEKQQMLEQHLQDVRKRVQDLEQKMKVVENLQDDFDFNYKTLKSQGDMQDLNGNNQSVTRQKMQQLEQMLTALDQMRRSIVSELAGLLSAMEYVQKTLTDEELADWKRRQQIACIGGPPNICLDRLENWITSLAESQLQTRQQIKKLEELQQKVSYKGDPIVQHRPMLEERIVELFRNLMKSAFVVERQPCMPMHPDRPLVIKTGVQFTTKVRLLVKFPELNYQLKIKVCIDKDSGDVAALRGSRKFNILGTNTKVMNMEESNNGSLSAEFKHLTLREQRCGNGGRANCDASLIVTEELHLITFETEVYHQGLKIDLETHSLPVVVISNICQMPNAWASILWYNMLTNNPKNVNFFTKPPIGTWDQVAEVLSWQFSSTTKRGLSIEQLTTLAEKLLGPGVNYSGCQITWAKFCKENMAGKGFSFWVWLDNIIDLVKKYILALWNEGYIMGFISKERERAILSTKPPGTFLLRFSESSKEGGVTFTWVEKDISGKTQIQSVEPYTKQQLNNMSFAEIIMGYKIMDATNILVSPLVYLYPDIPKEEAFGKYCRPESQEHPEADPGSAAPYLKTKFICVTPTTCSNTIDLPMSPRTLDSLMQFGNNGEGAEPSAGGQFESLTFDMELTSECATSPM
In short: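 HepG2 cells transiently transfected with cis-element-driven multiple reporter transcription units; after 24 h chemical exposure, reporter mRNA measured by RT-PCR, 6-FAM primer-extension labelling, HpaI digestion and capillary electrophoresis. Bidirectional fitting versus DMSO baseline.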

[8] = ATG_TA_CIS: Attagene CIS-FACTORIAL HepG2 Assay for human TA Basal Promoter (AID 2282964); conditions: HepG2 Attagene CIS-factorial TA basal promoter reporter; actives raise or lower the signal
In short: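 Multiplexed mRNA reporter assay, HepG2, 24 h. Reporter cDNA amplified, 6-FAM primer-extended, HpaI-cut, CE-sized; DMSO = negative control and baseline.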

[9] = ATG_PPRE_CIS: Attagene CIS-FACTORIAL HepG2 Assay for human Peroxisome Proliferator-activated Response Element (PPRE) (AID 2282958); conditions: HepG2 PPRE cis-element reporter, Attagene transcription factor profiling; actives raise or lower the signal
In short: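 Multiplexed reporter transcription units under cis-regulatory promoters were transfected into HepG2 cells to capture endogenous factor activity. A 24 h incubation preceded RNA isolation and fluorescent RT-PCR fragment analysis.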

[10] = molecular target: Transcription factor Sp1 (Homo sapiens) (UniProt P08047); assay: ATG_Sp1_CIS: Attagene CIS-FACTORIAL HepG2 Assay for human Specificity Protein 1 (Sp1) (AID 2282961); conditions: HepG2 Sp1 cis-reporter transcription, actives raise or lower the signal
Sequence of Transcription factor Sp1 (Homo sapiens) (P08047 whole entry, looked up): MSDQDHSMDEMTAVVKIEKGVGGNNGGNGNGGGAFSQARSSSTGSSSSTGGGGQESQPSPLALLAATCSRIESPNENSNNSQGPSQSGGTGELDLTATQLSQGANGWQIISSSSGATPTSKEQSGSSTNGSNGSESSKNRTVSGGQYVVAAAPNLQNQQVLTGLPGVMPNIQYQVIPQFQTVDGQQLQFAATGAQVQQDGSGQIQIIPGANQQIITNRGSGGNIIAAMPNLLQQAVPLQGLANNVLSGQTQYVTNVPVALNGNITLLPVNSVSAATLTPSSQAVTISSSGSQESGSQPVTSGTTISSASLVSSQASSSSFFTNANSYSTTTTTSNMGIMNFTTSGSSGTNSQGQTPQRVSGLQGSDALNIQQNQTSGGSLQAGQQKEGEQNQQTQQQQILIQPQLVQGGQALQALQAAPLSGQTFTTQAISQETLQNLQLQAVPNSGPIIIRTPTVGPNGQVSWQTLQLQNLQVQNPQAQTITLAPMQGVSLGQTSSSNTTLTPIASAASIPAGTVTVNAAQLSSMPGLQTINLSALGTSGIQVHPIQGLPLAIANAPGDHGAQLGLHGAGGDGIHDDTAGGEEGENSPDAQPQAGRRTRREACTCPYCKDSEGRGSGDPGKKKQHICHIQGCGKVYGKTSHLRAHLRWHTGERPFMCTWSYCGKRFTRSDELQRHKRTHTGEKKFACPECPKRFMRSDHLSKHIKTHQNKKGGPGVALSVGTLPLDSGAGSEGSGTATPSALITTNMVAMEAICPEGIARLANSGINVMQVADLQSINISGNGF
In short: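 Sp1-driven reporter mRNA, read as capillary electrophoresis fluorescence after RT-PCR, in transiently transfected HepG2 cells dosed for 24 h; signal change in either direction relative to DMSO.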

Measured: AC50

Nc1ccc(Sc2ccc(N)cc2)cc1
inactive: [2] | [5] | [6] | [7] | [8]
active: [1] 100 µM | [3] 41.2 µM | [4] 36.6 µM

CC(C)(C)OOC(C)(C)C
inactive: [2] | [3] | [9] | [4] | [5] | [10] | [6] | [7] | [8]

Cc1ccc(N)cc1N
inactive: [1] | [2] | [3] | [4] | [5] | [10] | [6] | [7] | [8]

ClC(Cl)=C(c1ccc(Cl)cc1)c1ccccc1Cl
active: [2] 100 µM | [3] 2.77 µM | [9] 55.3 µM
inactive: [1] | [5] | [7] | [8]

O=S(=O)(c1ccc(O)cc1)c1ccc(O)cc1
active: [3] 35.9 µM
inactive: [1] | [2] | [9] | [5] | [10] | [7] | [8]

FC(F)(F)C(F)(C(F)(F)F)C(F)(F)C(F)(F)CC1CO1 (stereo not given)
inactive: [2] | [3] | [9] | [4] | [5] | [10] | [6] | [7] | [8]

COCCOCCO
inactive: [1] | [2] | [3] | [4] | [5] | [10] | [7] | [8]

CCOP(=S)(OCC)SCS(=O)(=O)CC
inactive: [1] | [2] | [5] | [6] | [7] | [8]
active: [3] 11.3 µM

Oc1ccccc1Br
inactive: [2] | [3] | [9] | [4] | [5] | [10] | [6] | [7] | [8]

O=[N+]([O-])c1ccccc1
inactive: [2] | [3] | [9] | [4] | [5] | [10] | [6] | [7] | [8]

CC(=O)CCc1ccc2c(c1)OCO2
active: [3] 27.9 µM
inactive: [1] | [2] | [4] | [5] | [10] | [6] | [7] | [8]

CCCCc1ccccc1
inactive: [2] | [3] | [9] | [4] | [5] | [10] | [6] | [7] | [8]

CCOC(=O)c1ccccc1N
active: [3] 39.6 µM
inactive: [1] | [2] | [4] | [5] | [10] | [7] | [8]

CC(Cc1ccc(OCC(=O)O)cc1)NCC(O)c1csc(C(F)(F)F)n1 (stereo not given)
inactive: [1] | [2] | [3] | [4] | [5] | [10] | [6] | [7] | [8]

c1ccc(OP(Oc2ccccc2)Oc2ccccc2)cc1
inactive: [1] | [2] | [4] | [5] | [10] | [6] | [7] | [8]
active: [3] 39.7 µM

CC(O)C(F)(F)C(F)(F)F (stereo not given)
inactive: [1] | [2] | [3] | [4] | [5] | [7] | [8]

CCOP(=S)(Oc1ccc([N+](=O)[O-])cc1)c1ccccc1 (stereo not given)
active: [3] 1.22 µM | [6] 27.2 µM
inactive: [1] | [2] | [5] | [10] | [7] | [8]

O=P(Oc1ccccc1)(Oc1ccccc1)Oc1ccccc1
active: [2] 33.4 µM | [3] 8.63 µM | [6] 16.7 µM | [8] 42 µM
inactive: [1] | [5] | [10] | [7]

C=CC(=O)OCC(CC)(COC(=O)C=C)COC(=O)C=C
inactive: [3] | [9] | [4] | [5] | [7] | [8]
active: [2] 15.5 µM | [10] 26.2 µM | [6] 27 µM

OCC1CO1 (stereo not given)
inactive: [2] | [3] | [9] | [4] | [5] | [10] | [6] | [7] | [8]

O=c1[nH]c2ccccc2c(=O)o1
inactive: [1] | [2] | [3] | [4] | [5] | [10] | [6] | [7] | [8]

CCOC(=O)c1ccccc1C(=O)OCC
inactive: [1] | [2] | [3] | [4] | [5] | [6] | [7] | [8]

CC(O)C#N (stereo not given)
inactive: [1] | [2] | [3] | [4] | [5] | [6] | [7] | [8]

O=C(O)CF
inactive: [2] | [3] | [4] | [5] | [7] | [8]
active: [3] 100 µM

O=C(O)C=CC(F)(C(F)(F)F)C(F)(F)F
inactive: [1] | [2] | [3] | [4] | [5] | [10] | [7] | [8]

CC1(C)CN=C(NN=C(/C=C/c2ccc(C(F)(F)F)cc2)/C=C/c2ccc(C(F)(F)F)cc2)NC1
active: [3] 4.77 µM | [5] 15.4 µM | [7] 20.2 µM | [8] 3.76 µM
inactive: [1] | [2] | [4]

O=P1(N(CCCl)CCCl)NCCCO1 (stereo not given)
inactive: [1] | [2] | [3] | [9] | [4] | [5] | [7] | [8]

CC(=O)c1ccc(-c2ccccc2)cc1
inactive: [2] | [9] | [4] | [5] | [10] | [6] | [7] | [8]
active: [3] 27.2 µM

Cc1cc(C)c(C(=O)P(=O)(c2ccccc2)c2ccccc2)c(C)c1
inactive: [1] | [2] | [5]
active: [3] 0.199 µM | [4] 51 µM | [7] 53.7 µM | [8] 45 µM

COC(=O)C(F)(F)C(F)(F)OC(F)(C(F)(F)F)C(F)(F)OC(F)=C(F)F (stereo not given)
inactive: [1] | [2] | [4] | [5] | [10] | [6] | [7] | [8]
active: [3] 4.84 µM and 15.2 µM and 5.55 µM | [4] 0.451 µM

NC(=O)C(F)(F)C(F)(F)F
inactive: [1] | [2] | [3] | [4] | [5] | [10] | [7] | [8]

CCOP(=O)(O)C(N)=O
active: [3] 47.9 µM
inactive: [1] | [2] | [5] | [10] | [6] | [7] | [8]

CCN(CC)c1ccccc1
inactive: [2] | [3] | [4] | [5] | [10] | [6] | [7] | [8]

CC(C)Nc1ccc(Nc2ccccc2)cc1
active: [3] 1.97 µM
inactive: [2] | [9] | [4] | [5] | [7] | [8]
